Reference: PubChem BioAssay (Tox21)
Records with an inconclusive call do not appear. Calls of active or inactive are those of the source. The call rests on the fitted dose curve; in most records, active means well fitted cell-killing curve with a large enough effect in the repeat runs; inconclusive means weak or mixed curves, or effect the other way; inactive means flat fitted curve, though single readings scatter.

assay: cAMP Responsive Elements (CRE) small molecule antagonists, cell-based qHTS assay: qHTS cell viability counter screen (AID 2060913); conditions: CRE-bla HEK293T viability, CellTiter-Glo luminescence, 5 h; series mostly up to 92.4 µM; viability change, negative = cytotoxic: at the top concentration; further: nearly all actives have a fitted effect of over 40% in size
In short: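 CRE-bla HEK293T cells (2,000/well, 18 h) given compound plus NKH477 0.25 uM final for 3 h at 37C; viability counter-screen by CellTiter-Glo luminescence in same wells after 30 min.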
On the % scale 0 is the no-effect control and ±100 the full control effect.

Row | Compound | viability change, negative = cytotoxic | Potency
1 | CCO/C=C1\N=C(c2ccccc2)OC1=O | 6.82% (inactive) | –
2 | Cc1cccc(C)c1 | – | inactive
3 | CC(C)C(=O)c1ccccc1 | -0.173% (inactive) | –
4 | COc1cc(CNC(=O)CCCC/C=C/C(C)C)ccc1O | 0.273% (inactive) | –
5 | CCc1ccc(O)c(OC)c1 | -14.7% (inactive) | –
6 | C/C=C(\C)C=O | 20.9% (inactive) | –
7 | C1CCN2C[C@@H]3C[C@@H](CN4CCCC[C@@H]34)[C@H]2C1 | 1.32% [at 42.5 µM] (inactive) | –
8 | Cc1cncc(C)c1 | -5.53% (inactive) | –
9 | CC(=O)c1ccc(C(C)=O)cc1 | 1.19% (inactive) | –
10 | Cc1c(N)c(=O)n(-c2ccccc2)n1C | -2.38% [at 42.5 µM] (inactive) | –
11 | CC(=O)CCCCn1c(=O)c2c(ncn2C)n(C)c1=O | 5.14% [at 42.5 µM] (inactive) | –
12 | CCCCC(CC)COC(=O)CCCCCCCC(=O)OCC(CC)CCCC (stereo not drawn) | – | inactive
13 | Cc1ccc(N(C)C)cc1 | – | inactive
14 | O=C1c2ccccc2C(=O)c2cc(Cl)ccc21 | -0.399% [at 8.39 µM] (inactive) | –
15 | CC(C)(C)[C@@H](O)[C@@H](Cc1ccc(Cl)cc1)n1cncn1 | – | inactive
16 | CCN(CCC#N)c1ccccc1 | -0.812% (inactive) | –
17 | CCCCCCCCSCC | 4.37% (inactive) | –
18 | O=C(O)P(=O)(O)O | 2.19% [at 42.5 µM] (inactive) | –
19 | CCCCCOC(C)=O | – | inactive
20 | OC[C@H]1O[C@@H](O[C@H]2[C@H](O)[C@@H](O)[C@H](O)O[C@@H]2CO)[C@H](O)[C@@H](O)[C@H]1O | 1.52% (inactive) | –

Row | Compound | viability change, negative = cytotoxic | Potency
21 | CCC1(C)NC(=O)NC1=O (stereo not drawn) | -5.27% (inactive) | –
22 | C=CC(=O)OCCCCCCCC(C)C | – | inactive
23 | Oc1ccc(Sc2ccc(O)cc2)cc1 | -0.88% (inactive) | –
24 | Cc1ccc(-n2[nH]c(C)c(N=Nc3cccc(-c4cccc(C(=O)O)c4)c3O)c2=O)cc1C | -2.54% [at 42.5 µM] (inactive) | –
25 | COc1ccc(COC=O)cc1 | 3.33% (inactive) | –
26 | O=C(O)CCCCCCCCCCC(=O)O | -3.62% (inactive) | –
27 | CC(C)COC(=O)CCCCC(=O)OCC(C)C | 6.05% (inactive) | –
28 | CCOC(=O)CCCCCCCCC(=O)OCC | 5.73% (inactive) | –
29 | CCCCCCCCCCOc1cc2c(=O)c(C(=O)OCC)c[nH]c2cc1OCC | -0.799% [at 8.39 µM] (inactive) | –
30 | NC(=O)CC[C@@H](N)C(=O)O | -0.24% [at 42.5 µM] (inactive) | –
31 | O=C(CS)OCCOC(=O)CS | -3.63% (inactive) | –
32 | CO[C@@]1(NC(=O)CSC[C@@H](N)C(=O)O)C(=O)N2C(C(=O)O)=C(CSc3nnnn3C)CS[C@@H]21 | 3.67% [at 42.5 µM] (inactive) | –
33 | F[Si-2](F)(F)(F)(F)F | 6.58% (inactive) | –
34 | CC(=O)NCCO | 1.36% (inactive) | –
35 | CCN(CC)C(=O)c1cccc(C)c1 | – | inactive
36 | C=CC(C)(O)CCC=C(C)C (stereo not drawn) | – | inactive
37 | C=C(C)c1cccc(C(C)(C)N=C=O)c1 | 1.92% (inactive) | –
38 | Cc1cccc(C(=O)O)c1O | 1.28% [at 42.5 µM] (inactive) | –
39 | Brc1ccc(-c2ccccc2)cc1 | 0.547% (inactive) | –

assay: cAMP Responsive Elements (CRE) small molecule agonists, cell-based qHTS assay: qHTS cell viability counter screen (AID 2060914); conditions: CRE-bla HEK293T viability, CellTiter-Glo luminescence, 5 h; series mostly up to 92.4 µM; activity change, negative = cytotoxicity: at the top concentration;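 further: viability read after 3 h of compound exposure; nearly all actives have a fitted effect of over 50% in size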
In short: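 CRE-bla HEK293T cells in 10% dialyzed FBS medium were exposed to compounds for 3 h at 37C after 18 h plating. CellTiter-Glo was then added in the same wells, and luminescence was read after 30 min at room temperature.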

Row | Compound | activity change, negative = cytotoxicity | Potency
40 | CCO/C=C1\N=C(c2ccccc2)OC1=O | 5.33% (inactive) | –
41 | Cc1cccc(C)c1 | – | inactive
42 | CC(C)C(=O)c1ccccc1 | 0.43% (inactive) | –
43 | COc1cc(CNC(=O)CCCC/C=C/C(C)C)ccc1O | -3.16% (inactive) | –
44 | CCc1ccc(O)c(OC)c1 | -0.772% (inactive) | –
45 | C/C=C(\C)C=O | -2.48% (inactive) | –
46 | C1CCN2C[C@@H]3C[C@@H](CN4CCCC[C@@H]34)[C@H]2C1 | 9.09% [at 42.5 µM] (inactive) | –
47 | Cc1cncc(C)c1 | 1.72% (inactive) | –
48 | CC(=O)c1ccc(C(C)=O)cc1 | -1.3% (inactive) | –
49 | Cc1c(N)c(=O)n(-c2ccccc2)n1C | 1.55% [at 42.5 µM] (inactive) | –
50 | CC(=O)CCCCn1c(=O)c2c(ncn2C)n(C)c1=O | -0.183% [at 42.5 µM] (inactive) | –
51 | CCCCC(CC)COC(=O)CCCCCCCC(=O)OCC(CC)CCCC (stereo not drawn) | – | inactive
52 | Cc1ccc(N(C)C)cc1 | – | inactive
53 | O=C1c2ccccc2C(=O)c2cc(Cl)ccc21 | 2.19% [at 8.39 µM] (inactive) | –
54 | CC(C)(C)[C@@H](O)[C@@H](Cc1ccc(Cl)cc1)n1cncn1 | -4.75% (inactive) | –
55 | CCN(CCC#N)c1ccccc1 | -8.54% (inactive) | –
56 | CCCCCCCCSCC | 13.5% (inactive) | –
57 | O=C(O)P(=O)(O)O | -11.7% [at 42.5 µM] (inactive) | –
58 | CCCCCOC(C)=O | -11.3% (inactive) | –
59 | OC[C@H]1O[C@@H](O[C@H]2[C@H](O)[C@@H](O)[C@H](O)O[C@@H]2CO)[C@H](O)[C@@H](O)[C@H]1O | 2.29% (inactive) | –

Row | Compound | activity change, negative = cytotoxicity | Potency
60 | CCC1(C)NC(=O)NC1=O (stereo not drawn) | 13.1% (inactive) | –
61 | C=CC(=O)OCCCCCCCC(C)C | – | inactive
62 | Oc1ccc(Sc2ccc(O)cc2)cc1 | 12.1% (inactive) | –
63 | Cc1ccc(-n2[nH]c(C)c(N=Nc3cccc(-c4cccc(C(=O)O)c4)c3O)c2=O)cc1C | -30.8% [at 42.5 µM] (inactive) | –
64 | COc1ccc(COC=O)cc1 | 3.17% (inactive) | –
65 | O=C(O)CCCCCCCCCCC(=O)O | – | inactive
66 | CC(C)COC(=O)CCCCC(=O)OCC(C)C | -10.5% (inactive) | –
67 | CCOC(=O)CCCCCCCCC(=O)OCC | -4.74% (inactive) | –
68 | CCCCCCCCCCOc1cc2c(=O)c(C(=O)OCC)c[nH]c2cc1OCC | -0.252% [at 8.39 µM] (inactive) | –
69 | NC(=O)CC[C@@H](N)C(=O)O | -6.07% [at 42.5 µM] (inactive) | –
70 | O=C(CS)OCCOC(=O)CS | -0.483% (inactive) | –
71 | CO[C@@]1(NC(=O)CSC[C@@H](N)C(=O)O)C(=O)N2C(C(=O)O)=C(CSc3nnnn3C)CS[C@@H]21 | 8.55% [at 42.5 µM] (inactive) | –
72 | F[Si-2](F)(F)(F)(F)F | 1.75% (inactive) | –
73 | CC(=O)NCCO | 1.44% (inactive) | –
74 | CCN(CC)C(=O)c1cccc(C)c1 | – | inactive
75 | C=CC(C)(O)CCC=C(C)C (stereo not drawn) | – | inactive
76 | C=C(C)c1cccc(C(C)(C)N=C=O)c1 | 2.09% (inactive) | –
77 | Cc1cccc(C(=O)O)c1O | -0.24% [at 42.5 µM] (inactive) | –
78 | Brc1ccc(-c2ccccc2)cc1 | 1.92% (inactive) | –
